# Data from PubChem BioAssay AID1259398 (Fisher Drug Discovery Resource Center, 2018).
# Where “and” joins values, the source holds several entries; their conditions need not be identical. Identical values can stand only once. About 230 (0.079%) of roughly 290,000 compounds were called active. Rule as the data show it: active = inhibition above about 40%; inactive = the rest. This excerpt belongs to a sample that is enriched for actives. The source holds several records for some structures; these can differ, active in one and inactive in another.
# Biological target: Cyclic GMP-AMP synthase (Homo sapiens) (UniProt Q8N884)
# Sequence (Q8N884 whole entry, looked up): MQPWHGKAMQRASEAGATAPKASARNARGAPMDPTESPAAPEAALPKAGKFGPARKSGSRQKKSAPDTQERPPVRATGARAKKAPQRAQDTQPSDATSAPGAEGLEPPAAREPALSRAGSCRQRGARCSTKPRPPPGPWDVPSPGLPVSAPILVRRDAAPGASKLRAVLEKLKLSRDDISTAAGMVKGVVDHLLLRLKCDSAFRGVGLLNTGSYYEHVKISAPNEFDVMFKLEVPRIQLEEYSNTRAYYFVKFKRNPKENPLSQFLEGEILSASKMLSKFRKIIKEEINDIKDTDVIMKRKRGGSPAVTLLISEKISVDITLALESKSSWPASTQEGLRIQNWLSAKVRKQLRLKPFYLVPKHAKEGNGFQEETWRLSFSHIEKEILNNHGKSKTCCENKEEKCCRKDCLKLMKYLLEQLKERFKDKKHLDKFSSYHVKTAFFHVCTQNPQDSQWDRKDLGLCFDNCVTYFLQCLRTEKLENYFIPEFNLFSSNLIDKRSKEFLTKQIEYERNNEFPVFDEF
# Assay: Primary biochemical luminescence assay for human cyclic GMP-AMP synthase inhibitors (AID 1259398);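 also: 0% = vehicle reaction and 100% = reaction without DNA for no activity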
# Conditions: recombinant h-cGAS, ATP depletion, Kinase-Glo luminescence; at 12.5 µM; stronger effect = higher value
row,Structure (SMILES),inhibition
1,c1ccc(Cc2nn3c(Cn4cnc5ccccc54)nnc3s2)cc1,-1.85% (inactive)
2,Oc1c(Cl)cc(Cl)c(Cl)c1Cc1c(O)c(Cl)cc(Cl)c1Cl,84.9% (active) and 0.133% (inactive)
3,O=[N+]([O-])c1cc(S(=O)(=O)C(F)(F)F)ccc1Oc1ccc2oc3c(c2c1)CCCC3,50.2% (active)
4,Cc1cccc(Cn2cccc2CN(Cc2ccc(F)cc2)C2CCCCC2)c1,-1.66% (inactive)
5,CC(C)(CNC(=O)c1cc2cccc(F)c2o1)C1CCCCO1 (centres undefined),-5.71% (inactive)
6,O=C(OCC(=O)N1CCCC1c1ccc(Cl)c(Cl)c1)C1CCOC1 (centres undefined),-2.27% (inactive)
7,CCn1ncc(C(=O)N2CC[C@@H]3CN(S(C)(=O)=O)[C@@H]3C2)c1C,-7.55% (inactive)
8,CCCCS(=O)(=O)N1CCCN(c2nc(CCC)nc3onc(-c4cccc(C(F)(F)F)c4)c23)CC1,-3.14% (inactive)
9,O=C(c1cc(Cn2ccc3ccccc32)[nH]n1)N1CCCC1c1nccs1 (centres undefined),-1.07% (inactive)
10,Cc1ccsc1C(=O)N1CCCC(CNC(=O)c2ccc(-c3ccccc3)cc2)C1 (centres undefined),-7.02% (inactive) and -6.34% (inactive)
11,Cc1csc(C2CCN(S(=O)(=O)c3ccc(F)cc3Cl)CC2)n1,-7.52% (inactive)
12,CC[N+](C)(CC)CCC[n+]1c(-c2ccccc2)c2cc(N)ccc2c2ccc(N)cc21,57.3% (active)
13,O=C(NCCc1ccco1)c1ccc2c(c1)OCO2,1.62% (inactive)
14,COc1cccc(C2Nc3ccccc3N=C3CC(C)(C)CC(=O)C32)c1OC (centres undefined),-3.94% (inactive)
15,CCOC(=O)c1[nH]c(C)c(C(=O)C(C)N(CCOC)C(=O)Nc2c(C)cccc2C)c1C (centres undefined),-3.12% (inactive)
16,CN1CCn2nc(C(=O)NC(c3ccccc3)c3ccco3)cc2C1 (centres undefined),-5.91% (inactive)
17,COc1cc(C(=O)Nc2oc3ccccc3c(=O)c2-c2ccccc2)cc(OC)c1OC,-4.49% (inactive)
18,CCc1ccc(C2C(C#N)C(=N)SC(=N)C2C#N)cc1 (centres undefined),-0.735% (inactive)
19,Cc1ccc(C)c(C(C)NC(=O)c2ccccc2-c2nn[nH]n2)c1 (centres undefined),-2.34% (inactive)
20,Cn1c(=O)[nH]c(=O)c2c1nc(N1CCN(Cc3ccccc3)CC1)n2Cc1cccc(Cl)c1,-7.67% (inactive)
21,COc1cc(C(=O)n2nc(C)c(Sc3ccccc3[N+](=O)[O-])c2C)cc(OC)c1OC,-6.71% (inactive)
22,O=C(NC1CCN(c2ccccc2C(=O)NCc2cccc(C(F)(F)F)c2)CC1)c1ccccc1F,-3.47% (inactive)
23,Cc1ccc(S(=O)(=O)NCc2ccc3c(c2)OCO3)c(C)c1C,-9.87% (inactive)

row,Structure (SMILES),inhibition
1,N#CC1C(=N)C(C#N)(C#N)C(c2ccco2)C2CCCC=C12 (centres undefined),-7.43% (inactive)
2,O=C(Nc1ccc(F)cc1)c1csc(CSc2nnc(Cc3ccccc3)n2-c2cccc(Cl)c2)n1,5.96% (inactive)
3,CCOC(=O)c1sc(NC(=O)CCCl)c(C(=O)OCC)c1C,-5.41% (inactive)
4,CCC1CSC(=Nc2ccc(Cl)cc2)N1C(=O)c1ccc(C)nc1 (centres undefined),-0.466% (inactive)
5,N#Cc1cccc(COc2ccc(NC(=O)NCCO)cc2Cl)c1,0.266% (inactive)
6,COc1ccc2cnn(-c3cccc(Cl)c3)c(=O)c2c1OC,-0.243% (inactive)
7,CC(CN1CCOCC1)NC(=O)N1CCCc2cc(F)c(F)cc21 (centres undefined),-4.63% (inactive)
8,Cc1ccc(CN(Cc2nc3cc(C)ccc3o2)C(=O)CC(C)C)cc1,-3.11% (inactive)
9,CCOc1cccc(-c2ccc(Nc3ccc(OC)cc3C)nc2)c1,-0.0439% (inactive)
10,CCc1nc2ccc(C(=O)NCCNC(C)=O)cn2c1N(CC)Cc1cccc(Br)c1,-6.29% (inactive)
11,COc1nc(C)cc(C)c1CNC(=O)C(=O)N1CCc2ccccc21,4.25% (inactive)
12,CS(=O)(=O)N1CCCC(NCc2ccc(-c3ccc(C(F)(F)F)cc3)o2)C1 (centres undefined),-7.61% (inactive)
13,CS(=O)(=O)c1ccc(Oc2ccc3sc(=O)oc3c2)c([N+](=O)[O-])c1,-8.14% (inactive)
14,CC(C)CN(CC(C)C)C(=O)c1cccnc1Nc1cccc(C(F)(F)F)c1,-2.78% (inactive)
15,Nc1cc(-c2cccc(Cl)c2)nn1-c1ccc(C(=O)N2CCOCC2)cc1,-3.59% (inactive)
16,Cc1cccc(-n2ccc3nc(N4CCCCC4)ncc3c2=O)c1,-4.1% (inactive)
17,CCc1[nH]n(-c2ccc(Cl)c(Cl)c2)c(=O)c1C1=C([n+]2cccc(C)c2)C(=O)N(CC(C)C)C1=O,-10.4% (inactive)
18,O=C(Cc1csc(SCC(=O)c2ccccc2)n1)NCCC1=CCCCC1,7.3% (inactive)
19,O=S1(=O)N=C(Nc2ccccc2Cl)c2ccccc21,-4.92% (inactive)
20,C=CCNc1ccccc1C(=O)N1[C@@H]2CC[C@H]1CC(O)C2 (some centres undefined),-2.12% (inactive)
21,COCc1nnc2sc(Cc3ccc4c(c3)CCCC4)nn12,45.2% (active)
22,CC(=O)c1[nH]c(C)c(C(=O)N2CCCCC2CCc2ccccn2)c1C (centres undefined),-5.8% (inactive)
23,Cn1c(SCC(=O)N2CCN(c3ccccc3)CC2)nnc1C(F)(F)F,-6.17% (inactive)

row,Structure (SMILES),inhibition
1,Cc1ccc(NC(=O)C2C(C=C(Cl)Cl)C2(C)C)cc1 (centres undefined),-4.28% (inactive)
2,COc1ccc(-c2nnc(SCC(=O)N/N=C\c3ccccn3)n2-c2ccccc2)cc1OC,1.79% (inactive)
3,Nc1cc(-c2cccc(C(F)(F)F)c2)nn1-c1ccc(C(=O)NCc2ccc3c(c2)OCO3)cc1,-5.72% (inactive)
4,CCCCC(=O)N(C)c1c(C)nc2ccc(C(=O)NCCCN3CCCC3=O)cn12,-4.09% (inactive)
5,COc1cccc(CSc2nnc(CNC(=O)Nc3cc(C(F)(F)F)cc(C(F)(F)F)c3)n2-c2ccc(C)cc2)c1,-18% (inactive)
6,O=C1CN(C(=O)C2CCCC2)CC(O)CN1Cc1cccc(F)c1 (centres undefined),11.5% (inactive)
7,Cc1ccc(CSc2nc(=O)n(CCO)c3c2CCC3)cc1,-6.25% (inactive)
8,Cc1ccc(OC(C)C(=O)N(C)C2CCS(=O)(=O)C2)c(Br)c1 (centres undefined),-12.8% (inactive) and -9.58% (inactive)
9,COc1ccc(-c2nc3ccccc3c(=O)n2Cc2ccc(F)cc2)c(OC)c1OC,-5.68% (inactive)
10,O=C(Nc1nnc(-c2ccc(Cl)cc2)s1)C1CCCN1S(=O)(=O)c1ccc(F)cc1 (centres undefined),-2.72% (inactive)
11,Cc1noc(C)c1CN1CCN2C=C(C(=O)NC3CCc4ccccc43)OC2=NC1=O (centres undefined),-7.38% (inactive)
12,COc1cccc(-c2nc(OCc3ccc(F)cc3)nn2-c2cccc(NC(=O)C3CCC3)c2)c1,-6.9% (inactive)
13,COc1ccc(NS(=O)(=O)c2cc(C(=O)Nc3ccc(C)cc3)ccc2C)cc1,-2.65% (inactive)
14,O=C(NC1CCC1)c1ccc(-c2cc(-c3cccc(C(F)(F)F)c3)n[nH]2)cc1,-8.56% (inactive)
15,Fc1cc(F)cc(-c2cncc(COc3ccc(F)cc3F)c2)c1,1.15% (inactive)
16,O=C(c1cn[nH]c1-c1ccc(F)cc1)N1CCN(S(=O)(=O)c2ccccc2)CC1,-8.02% (inactive)
17,Nc1ccc(NC(=S)NCc2ccco2)cc1[N+](=O)[O-],-4.64% (inactive)
18,CCOC(=NCc1ccccc1)NC(=O)c1cccc(C(F)(F)F)c1,-4.46% (inactive)
19,COCCN(CCC(=O)N1CCC(Cc2ccccc2)CC1)c1nc(Cc2cccc(OC)c2)ns1,-5.55% (inactive)
20,C=CCn1c(SCC(=O)c2cc(C)n(Cc3ccco3)c2C)nc2sc(C)c(C)c2c1=O,-4.88% (inactive)
21,CCc1nnc(CNc2cc(Cl)ccc2F)n1C,-5.8% (inactive)
22,C=CCN(CC(=O)Nc1ccccc1C#N)S(=O)(=O)c1c(C)cc(C)cc1C,-5.26% (inactive)
23,Cc1cc(C(=O)O)ccc1S(=O)(=O)N(C)c1cc(F)ccc1F,-8.29% (inactive)

row,Structure (SMILES),inhibition
1,Cc1ncc(CN(C)CC2CCN(c3ccccc3)C2)[nH]1 (centres undefined),-4.21% (inactive)
2,COc1cc(=O)n(-c2ccccc2C)nc1C(=O)NC(c1ccccc1)c1ccccc1,-0.757% (inactive)
3,CC(NC(=O)c1ccc(Br)cc1F)C(=O)N1CCOCC1 (centres undefined),-5.97% (inactive)
4,Cc1n[nH]c(=O)c2c(NC(=O)CSc3nnc(C)n3C3CC3)oc(C)c12,-6.69% (inactive)
5,Cn1c(CC2CCNCC2)nnc1SCc1noc(C2CCCO2)n1 (centres undefined),-3.73% (inactive)
6,CCc1c(C(=O)N2CCCC2)c(CC(C)C)nn1-c1ccc(Cl)cc1,-4.87% (inactive)
7,CCCc1c(C(=O)NCc2cccnc2)cnn1-c1ccccc1C,-8.73% (inactive)
8,Cn1cnnc1Sc1ccc(Cl)cc1NC(=O)C1CCCCC1,-8.95% (inactive)
9,C[N+](C)(CCCCCC[N+](C)(C)CCCN1C(=O)c2cccc3cccc(c23)C1=O)CCCN1C(=O)c2cccc3cccc(c23)C1=O,90.3% (active)
10,Cc1ccc(S(=O)(=O)Oc2c(CO)cc(C)cc2CO)cc1,-8.05% (inactive)
11,COC(=O)c1c(C)[nH]c(C(=O)N2CCCC2c2ccc(OC)cc2)c1C (centres undefined),-3.09% (inactive)
12,Cc1cc(C(=O)N2CCC(N(C)C)C2)ccc1NC(=O)c1ccco1 (centres undefined),-11.4% (inactive)
13,O=C(NNc1cccc(Cl)c1)[C@@H]1CCCN1c1nccc(Nc2ccccc2)n1,-0.74% (inactive)
14,CCOC(=O)c1cc(-c2ccccc2)sc1NC(=O)CC1CCCC1,-6.75% (inactive)
15,COc1cccc(CN2CCCN(c3nc(Cc4ccccc4)nc4c3c(C)nn4-c3ccc(F)cc3)CC2)c1,-3.74% (inactive)
16,Cc1csc(=O)n1CCC(=O)Nc1ccc(S(=O)(=O)N(C)C(C)C)cc1,7.25% (inactive)
17,Cc1cc(-c2n[nH]c(=O)n2CCc2ccc(F)cc2)n(C)n1,2.4% (inactive)
18,Cc1cc(C)n(CC2CCN(C(=O)C3CCN(S(C)(=O)=O)CC3)CC2)n1,-9.09% (inactive)
19,Cc1ccccc1N(CCCN1C(=O)c2cccc3cccc(c23)C1=O)C(=O)c1ccc([N+](=O)[O-])cc1,-1.77% (inactive)
20,O=C(CCC1CCN(C(=O)c2cccc(-n3cccn3)c2)CC1)Nc1ccccc1,-9.6% (inactive)
